Measurements from PubChem BioAssay AID1224861 (National Center for Advancing Translational Sciences (NCATS), 2016).
Inconclusive results are not listed. Active and inactive are the calls of the source. Calls come from the whole dose curve; as a rule, active = well fitted cell-killing curve with a large enough effect; inconclusive = small, poorly fitted or top-dose-only effect, or effect the other way; inactive = flat fitted curve, though single readings scatter.

Test: Compound cytotoxicity measured by an ATP content assay as a counter-screen for lead compounds in human astrocytes
Settings: human astrocytes viability, ATP luminescence; series mostly up to 46.1 µM; activity change, negative = cytotoxicity: at the top concentration
Method: National Center for Advancing Translational Sciences [NCATS] Johns Hopkins University School of Medicine Florida State University Assay Overview: Many compounds can cause cytotoxicity at high compound concentrations. […] The compound cytotoxicity may also cause side effects or toxicity in human. Thus, the compound cytotoxicity needs to be measured in each cell type and each compound incubation time - same as these in the compound screening assay. The compound cytotoxicity can be measured by cell viability assays such as the ATP content assay. We use an ATP content assay kit for cell viability measurement. It measures ATP content (level) in human astrocytes using a luminescence readout that is proportional to viable cell numbers. Decrease in the luminescence signal after the compound treatment indicates reduced cell viability and cell death caused by compound treatment.
Assay Protocol Summary: The medium for astrocytes contains AM basal medium (ScienCell, Cat.# 1801), AGS (ScienCell, Cat.# 1801), 10% FBS, and 1% Pen/Strep. The ATP content assay kit (PerkinElmer, Cat.# 6016731) was used to determine cell viability. The reagent was reconstituted and prepared as described by the manufacturer. Cells were seeded in 384- or 1536-well assay plates and cultured at 37 C with 5% CO2 for 16 to 20 hours. The typical cell seeding density in the 1536-well plate assay is 350 cells/well in 3 ul medium for astrocytes in the tissue cultured treated/PDL coated plates. Compounds were added to cells and incubated for a specific time such as 6, 24, or 72 hours before addition of the reagent mixture of the ATP content assay kit at 1:1 ratio. After incubation at room temperature for 10 minutes, the luminescence intensity in assay plates was measured using a ViewLux plate reader (PerkinElmer). […] The percentage inhibitions of the decreased cell viability by small molecules were then calculated that indicate compound cytotoxicity.

Row | Compound | activity change, negative = cytotoxicity | Potency
1 | O=C(O)CCC(=O)c1ccc(-c2ccccc2)cc1 | 4.23% (inactive) | –
2 | C[C@H](NC(=O)C(=O)Nc1ccccc1C(C)(C)C)C(=O)N[C@@H](CC(=O)O)C(=O)COc1c(F)c(F)cc(F)c1F | -9.95% (inactive) | –
3 | NC(=O)c1cccc2[nH]c(-c3ccc([C@H]4CCCN4)cc3F)nc12 | – | 5.48 µM (active)
4 | CC(C)OC(=O)CCCC=CC[C@@H]1[C@H](C=C[C@@H](O)COc2cccc(C(F)(F)F)c2)[C@H](O)C[C@@H]1O | 8.58% (inactive) | –
5 | O=C(O)c1ccccc1Nc1cccc(C(F)(F)F)c1 | 0.0564% (inactive) | –
6 | O=c1[nH]nc(Sc2ncc([N+](=O)[O-])s2)n1-c1ccc2c(c1)OCCO2 | – | 1.23 µM (active)
7 | O=C(CS)Nc1ccccc1 | -0.969% (inactive) | –
8 | O[C@@H](COc1cccc2ncccc12)CN1CCN(C2c3ccccc3[C@@H]3[C@H](c4ccccc42)C3(F)F)CC1 (stereo not given in full) | -4.19% (inactive) | –
9 | O=C1C[C@@H](c2ccc(O)cc2)Oc2cc(O)cc(O)c21 | 3.17% (inactive) | –
10 | Cc1c(NC(=O)c2ccc(C(C)(C)C)cc2)cccc1-c1cn(C)c(=O)c(Nc2ccc(C(=O)N3CCOCC3)cc2)n1 | -12.9% (inactive) | –
11 | CC(=C(CCOC(=O)C(C)C)SSC(CCOC(=O)C(C)C)=C(C)N(C=O)Cc1cnc(C)nc1N)N(C=O)Cc1cnc(C)nc1N | -9.52% (inactive) | –
12 | CN1CC(=O)N2C(Cc3c([nH]c4ccccc34)[C@H]2c2ccc3c(c2)OCO3)C1=O (stereo not given in full) | 0.946% (inactive) | –
13 | O=C1C(Cl)=C(NCCN2CCOCC2)C(=O)c2ncccc21 | – | 7.74 µM (active)
14 | COCCn1c2c([n+](Cc3cnccn3)c1C)C(=O)c1ccccc1C2=O | – | 0.138 µM (active)
15 | Cc1cc(O)c2ccccc2c1O | – | 8.69 µM (active)
16 | COc1ccc2nc(NC(=O)Nc3ccccc3)sc2c1 | – | 19.5 µM (active)
17 | O=C(O)c1ccccc1NCCc1ccccc1 | 11.8% (inactive) | –
18 | CCOCCOC(=O)/C=C/c1ccc(OC)cc1 | 14.2% (inactive) | –
19 | O=C(Nc1ncc([N+](=O)[O-])s1)c1cccs1 | -6.69% (inactive) | –
20 | Cc1cc(O)c2c(c1)C(=O)c1cc(O)cc(O)c1C2=O | 7.02% (inactive) | –

Row | Compound | activity change, negative = cytotoxicity | Potency
21 | c1ccc2[nH]c(-c3cscn3)nc2c1 | -24.6% (inactive) | –
22 | CN(C)c1ccc(N=NS(=O)(=O)O)cc1 | -26.6% [at 88.3 µM] (inactive) | –
23 | [O-][n+]1ccccc1SSc1cccc[n+]1[O-] | – | 0.112 µM (active)
24 | CC1(C)Cc2c(sc(NC(=S)NC(=O)c3ccccc3)c2C(=O)O)CO1 | 1.95% (inactive) | –
25 | COc1cc2nc(N3CCN(C(=O)C4CCCO4)CC3)nc(N)c2cc1OC (stereo not given) | 10.5% (inactive) | –
26 | CCCS(=O)c1ccc2nc(NC(=O)OC)[nH]c2c1 (stereo not given) | -0.17% (inactive) | –
27 | O=C(O)[C@@H](c1ccc(OCc2ccc3ccccc3n2)cc1)C1CCCC1 | 1.24% (inactive) | –
28 | O=C(O)[C@H](CC(=O)N1C[C@@H]2CCCC[C@H]2C1)Cc1ccccc1 | 13.6% (inactive) | –
29 | O=c1oc2cc(O)ccc2s1 | -3.03% (inactive) | –
30 | CN(C)c1ccc2cc(C(=O)N[C@@H](CCCN=C(N)CCl)C(=O)NCc3ccccc3)ccc2c1 | 16.8% (inactive) | –
31 | CN(C)CCCSc1ccccc1NC(=O)/C=C/c1ccccc1 | 9.71% (inactive) | –
32 | Nc1cc(C(F)(F)F)ccc1S | -10.8% (inactive) | –
33 | CC(C(=O)O)c1ccc(C(=O)c2ccccc2)s1 (stereo not given) | -13.1% (inactive) | –
34 | C=CCCCCCCCCC(=O)O | 3.45% (inactive) | –
35 | O=C(Nc1ccc([N+](=O)[O-])cc1Cl)c1cc(Cl)ccc1O | – | 1.09 µM (active)
36 | CCCCCCCCCCCC(=O)[O][Sn]([CH2]CCC)([CH2]CCC)[O]C(=O)CCCCCCCCCCC | 1.27% (inactive) | –
37 | CC(=O)Oc1cccc2c1C(=O)c1c(OC(C)=O)cc(C(=O)O)cc1C2=O | -14.1% (inactive) | –
38 | Nc1ccc(N=Nc2ccccc2)c(N)n1 | 1.34% (inactive) | –
39 | CC(=NNC(=S)N1CCC1)c1ccccn1 | – | 17.3 µM (active)
40 | O=C(c1ccccc1)c1ccc2n1CCC2C(=O)O (stereo not given) | 14.5% (inactive) | –
